Screens as filed in PubChem BioAssay.
NS1 function inh: inhibitors of influenza NS1 protein function | Potency, µM (top dose mostly 46.1 µM), without a hit: top-dose activity, positive = more growth | 0.4% of 270,000 active | AID 2326; further: actives are rising curves; nearly all actives have a fitted effect of over 50% in size
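Growth recovery, yeast-based: influenza A NS1 expressed in S. cerevisiae causes slow growth, and suppressors are detected by OD600. The parent strain without NS1 is used as positive control.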
Pf growth 96h: P. falciparum growth inhibition at 96 hours; P. falciparum luciferase reporter growth, 96 h; 6.9% of 320,000 active; Potency, µM (top dose mostly 28.7 µM), for the others: at the top dose activity change, negative = inhibition, hits mostly inhibitors; active means well fitted inhibition curve with a large enough effect; inconclusive means small, poorly fitted or top-dose-only effect, or another doubt; inactive means no such curve, though single readings can be large or run the other way; further: on the % scale 0 is the no-effect control and ±100 the full control effect
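Cell-based qHTS: luciferase-tagged P. falciparum in erythrocytes (2% hematocrit, 0.05% parasitemia final) incubated with compounds for 96 hours, 37 C, 5% CO2; luciferase detection reagent then added and luminescence measured.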
Pf growth 48h: inhibits P. falciparum growth in the first generation, 48 h; AID 504832; 5.9% of 310,000 active; Potency, µM (doses to about 28.7 µM), inactives show at the highest dose activity change, negative = inhibition, usual class: inhibitors; P. falciparum luciferase growth in erythrocytes, 48 h; active means well fitted inhibition curve with a large enough effect; inconclusive means small, poorly fitted or top-dose-only effect, or another doubt; inactive means no such curve, though single readings can be large or run the other way; further: on the % scale 0 is the no-effect control and ±100 the full control effect
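Firefly luciferase activity from engineered P. falciparum reports growth; inhibitors lower the luminescent signal. Cultures contained 2% hematocrit erythrocytes at 0.1% final parasitemia.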
SARS PLpro yeast: inhibitors of SARS-CoV papain-like protease in yeast | S. cerevisiae expressing SARS-CoV PLpro, growth rescue | Potency, µM (doses to about 32.9 µM), without a hit: top-dose activity, positive = growth rescue, hits mostly activators | 0.19% of 330,000 active; further: 0% is about no effect; nearly all actives have a fitted effect of over 55% in size
* = called active by the depositor; ? = inconclusive; . = no result shown; [ ] = another dose, or the depositor's remark. This is a sample that favours compounds with a hit; in the whole collection about 10% have one here. Unless noted, the call rests on the fitted dose curve. Potency means the concentration at half of the fitted maximal effect.

SMILES	NS1 function inh	Pf growth 96h	Pf growth 48h	SARS PLpro yeast
CCN1CCc2c(C#N)c(N3CCOCC3)nc(NCc3ccccc3)c2C1	-2%	18%	.	2%
CC1CN(Cc2cc(=O)n3ccsc3n2)CC(C)O1 (stereo unspecified)	-1%	12µM*	18%	-2%
Cc1onc(-c2c(F)cccc2Cl)c1C(=O)N=C(N)N1CC(C)OC(C)C1 (stereo unspecified)	3%	10µM*	?	1%
CN(C)S(=O)(=O)N1CCC(n2nccc2NC(=O)CCCc2ccccc2)CC1	-12%	5.2µM*	?	0%
N#Cc1cc(C(=O)c2cc(F)ccc2O)cn(Cc2ccccc2)c1=O	.	?	?	-1%
COc1ccc([C@H]2[C@H](C(=O)OC(C)(C)C)N3N=Cc4ccccc4C3C23C(=O)c2ccccc2C3=O)cc1OC (stereo partly specified)	7%	9.3µM*	10µM*	0%
Cc1nc(C)c(C(=O)C2=C(O)C(=O)N(CCN(C)C)C2c2cccs2)s1 (stereo unspecified)	6%	46%	6%	-1%
Cc1ccc(-n2nnc3c(=O)n(CC(=O)N4CCC(C)CC4)cnc32)cc1	-3%	4.1µM*	23%	1%
CC(Oc1ccc2c3c(c(=O)oc2c1)CCCC3)C(=O)NCc1cccnc1 (stereo unspecified)	9%	?	-3%	?
CCN(CC(=O)Nc1cccc(S(=O)(=O)N(C)c2ccccc2)c1)Cc1cccs1	.	?	?	-10%
COC(=O)CC1C(=O)NCCN1Cc1cn(-c2ccc(C)cc2)nc1-c1cccc(C)c1 (stereo unspecified)	4%	10µM*	?	1%
CCOc1ccc2c(ccc(/C=C\c3cc(C)c4cccnc4c3O)[n+]2C)c1	-41%	.	.	.
COc1ccccc1N(C)S(=O)(=O)c1ccc(C(=O)O)cc1	.	-4%	13%	-4%
CC(C)(C)NC(=O)NC(=O)CN1CCN(S(=O)(=O)c2ccc3c(c2)CCCC3)CC1	.	7.4µM*	9.3µM*	-1%
CC(NC(C)c1ccccc1Cl)C(=O)Nc1cccc(S(=O)(=O)N2CCCCC2)c1 (stereo unspecified)	.	13µM*	10µM*	-2%
COc1ncnc2c1oc1nc(CC(C)C)c3c(c12)CC(C)(C)OC3	5%	?	2.1µM*	1%
Cc1ccc(S(=O)(=O)N2[C@@H](c3cccc(Cl)c3)C(C(=O)O)=CC[C@H]2c2cccs2)cc1	.	36%	7%	3%
CN(C)CC(=O)Nc1cc(C(F)(F)F)ccc1Cl	4%	-17%	17%	0%
COc1cc(C(=O)Nc2nc(-c3cccs3)cs2)cc(OC)c1OC	-54%	14%[5.75 µM]	12µM*	-6%
O=C(COc1ccccc1Cl)N1CCCC(N2CCN(c3ccc(F)cc3)CC2)C1 (stereo unspecified)	-50%	8.3µM*	12µM*	-3%
COc1cccc(C2CC(C(F)(F)F)n3ncc(C(=O)NC(C)(C)C)c3N2)c1 (stereo unspecified)	2%	?	4%	-12%
COc1ccccc1-n1c(SCC(=O)O)nc2c(sc(=S)n2-c2ccc(Cl)c(C)c2)c1=O	13%	25%	?	1%
CN1C(=O)[C@@H]2[C@H](C1=O)[C@@H]1C(=O)Nc3ccccc3C(=O)N1[C@@H]2c1cccc(Br)c1	.	65%	-19%	1%
CCN(CC(=O)Nc1c(F)cccc1F)C(=O)c1cccc(S(=O)(=O)N(C)c2ccccc2)c1	.	-3%	?	-1%
NNc1nc2cccnc2n(CCNc2ncc(C(F)(F)F)cc2Cl)c1=O	.	12µM*	?	1%
SMILES	NS1 function inh	Pf growth 96h	Pf growth 48h	SARS PLpro yeast
Cc1cc(C)c(O)c(N)c1	-6%	2.3µM*	?	-5%
Cc1c(C)c2ccc(OC(C)C(=O)N3CC[C@@]4(O)CCCC[C@H]4C3)c(C)c2oc1=O (stereo partly specified)	-13%	?	?	8%
Cc1nonc1OCCNCc1c(C(=O)N2CCCCCCC2)nc2ccc(Cl)cn12	8%	18%	3.7µM*	0%
CCc1nc(NCc2ccccc2)c(C#N)c2c1CCCC2	-5%	?	10µM*	-19%
CCOC(=O)c1n[nH]c2ccccc12	-12%	?	9%	-3%
CC(=O)NCCc1nc2cc(NS(=O)(=O)c3ccccc3)ccc2n1C	2%	12%	1%	-1%
Cc1cc(=O)c2c(O)c3c(O)cc(=O)c4c3c3c(cc(O)c1c23)C(C)(C)C=4O	.	1.5µM*	2.7µM*	.
O=C(CN1CCC(C(=O)c2ccc(F)cc2)CC1)NCc1ccccc1F	8%	6.6µM*	-25%	-2%
CCCC(=O)c1c(C)c2ccccc2n1C	?	3.3µM*	-12%	7%
